# From PubChem BioAssay AID488890 (Southern Research Specialized Biocontainment Screening …, 2010)
# Screen size: about 320,000 compounds; about 1,300 (0.41%) were called active. Not shown: some 3% with an inconclusive outcome. The rule behind the calls is not given here. Only a sample is shown. Potency and affinity values are given separately.
# Assay: growth inhibition of non-replicating M. tuberculosis (AID 488890);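 note: plate controls were DMSO cells for no effect and high antibiotic wells for full effect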
# Details: Mycobacterium tuberculosis non-replicating, at 25 µM, stronger effect = higher value
row,Compound,inhibition [%]
1,O=[N+]([O-])c1cccc(-c2csc(N/N=C/c3cccc(O)c3)n2)c1,4.67
2,COc1ccc(C(OC(=O)c2ccco2)C(=O)NC2CCCC2)cc1 (configuration not stated),-11.4
3,CCc1ccc(C(=O)NCc2cnn(C)c2)s1,6.54
4,Cc1ccc(SCC(=O)O/N=C(\N)c2cccnc2)cc1,67.7
5,O=C(/C=C/Nc1ccc(Oc2ccccc2Cl)cc1)c1ccco1,61.8
6,Cc1cccc(-n2ccnc2SCC(=O)Nc2nccs2)c1,15.5
7,O=C(Cc1nc2ccccc2[nH]1)c1ccc([N+](=O)[O-])cc1,6.15
8,O=C(NCc1nc2ccccc2[nH]1)c1ccc([N+](=O)[O-])cc1,4.71
9,Cc1cc(C(=O)CN2C(=O)C(=O)N(Cc3ccco3)C2=O)c(C)n1CCc1ccccc1,54.3
10,Cc1cccc(NC(=O)COc2ccc3oc4c(c3c2)CCCC4)n1,75.9
11,Cc1ccnc(NC(=O)COc2ccc3oc4c(c3c2)CCCC4)c1,76.9
12,COc1ccc(CNC(=O)Nc2ccc([N+](=O)[O-])cc2)cc1,-6.85
13,O=C(NCCCn1ccnc1)c1ccc(Cl)c(S(=O)(=O)N2CCOCC2)c1,2.9
14,C/C(CC(=O)Nc1cccnc1)=N\NC(=O)C(=O)Nc1cccc(C)c1,6.84
15,CCOCCn1ccc2c(OCC(=O)Nc3ccccc3F)cccc2c1=O,4.93
16,COc1cccc(OCCNC(=O)c2ccc(C)cc2)c1,37.6
17,Cc1ccc(OCCNC(=O)c2cccc(C)c2)cc1,49.8
18,COc1cccc(OCCNC(=O)c2cccc(OC)c2)c1,7.64
19,O=C(NCCOc1ccccc1)c1cc(C(=O)NCCOc2ccccc2)cc([N+](=O)[O-])c1,-6.28
20,CCCN(C(=O)c1ccco1)c1nnc(-c2ccccc2C)s1,72.7
21,COc1cc(C(=O)N[C@H](C(=O)NC2CCCCCC2)C(C)C)cc(OC)c1OC,2.31
22,O=C(COC(=O)c1cccnc1Cl)c1ccc2c(c1)OCCO2,5.13
23,Cc1ccc(C(=O)OCC(=O)Nc2ccc3c(c2)OCO3)c(O)c1,-15.4

row,Compound,inhibition [%]
1,O=C(COC(=O)c1cc(Cl)ccc1O)Nc1ccc2c(c1)OCCO2,71.7
2,O=C(COC(=O)c1cc(Br)ccc1O)Nc1ccc2c(c1)OCCO2,76.5
3,CC1=C(C(=O)OCc2ccccc2)C(c2ccc([N+](=O)[O-])cc2)NC(=O)N1 (configuration not stated),8.66
4,Cc1ccc(-n2cc3c(=O)n(C)c(=O)n(C)c3c2)cc1C,13.7
5,COc1cc2[nH]c(=S)nc(NCc3cccs3)c2cc1OC,-37
6,COC(=O)c1ccc(NC(=O)NS(=O)(=O)c2ccc(C)cc2)cc1,16.8
7,CCOC(=O)CC(=O)Nc1ccc(C)cc1,60.5
8,CCOC(=O)c1ccc(S(=O)(=O)NNS(=O)(=O)c2ccc(C)cc2)cc1,3.23
9,CCOC(=O)c1ccc(NC(=O)CCC(=O)OC)cc1,3.53
10,COC(=O)C(C)NC(=O)c1ccc(C(C)(C)C)cc1 (configuration not stated),-13.9
11,Cc1oc(-c2ccccc2F)nc1CS(=O)(=O)CC(=O)NCCCc1ccccc1,-19.5
12,Cc1ccc(C(C)NC(=O)c2ccco2)cc1 (configuration not stated),71.4
13,CCC(=O)C1CCCN(C(=O)CCc2nnc(-c3ccc4c(c3)OCO4)o2)C1 (configuration not stated),-3.37
14,Oc1ccccc1N=N/C(=N/Nc1ccccc1O)c1ccccc1,22.9
15,O=C(O)c1ccccc1N=N/C(=N/Nc1cc(S(=O)(=O)O)ccc1O)c1ccccc1,-12.5
16,CC(=O)OC(C(=O)NC1CCCCC1)c1ccncc1 (configuration not stated),-2.68
17,CSC1=NSC2=NC(=O)/C(=C\c3coc4ccccc4c3=O)C(=N)N12,-4.28
18,CSC1=NSC2=NC(=O)/C(=C/c3coc4ccccc4c3=O)C(=N)N12,-10.1
19,CCOc1ccc(Nc2ccc(N3C(=O)CCC3=O)cc2[N+](=O)[O-])cc1,7.14
20,Cc1sc(NC(=O)c2cccc(N3C(=O)CCC3=O)c2)nc1-c1ccccc1,-5.52
21,CCN(CC)S(=O)(=O)c1cccc(-c2nnc(SCC(=O)NC)n2N)c1,-7.59
22,Cc1ccc(N/C=C/C(=O)c2cccs2)cc1C,35.6
23,COc1ccc(NC(=O)CCC(=O)c2cccs2)cc1Cl,1.43

row,Compound,inhibition [%]
1,Cc1ccc(NC(=O)COC(=O)CCC(=O)c2cccs2)cc1,69
2,Cc1ccc(NC(=O)COC(=O)CCC(=O)c2cccs2)cc1C,59.8
3,COc1cc(NC(=O)C/C(C)=N/NC(=O)c2ccccn2)c(OC)cc1Cl,69.5
4,COc1ccc(NC(=O)CCC(=O)c2cccs2)c(OC)c1,-6.26
5,COc1cc(NC(=O)C/C(C)=N/NC(=O)c2cccc(O)c2)c(OC)cc1Cl,45.4
6,Cc1ccc(NC(=O)CCC(=O)c2cccs2)cc1,8.3
7,O=C(CSc1n[nH]c(-c2ccc(S(=O)(=O)NC3CCCCC3)cc2)n1)N1CCCC1,12.1
8,O=C(CCc1nc2ccccc2c(=O)[nH]1)NCCN1C(=O)S/C(=C\c2ccccc2Cl)C1=O,7.97
9,O=c1c2ccccc2n(Cc2cccc(F)c2)c(=O)n1C1CCCC1,7.83
10,CC(C)C[C@@H](CN(N=O)[C@@H](Cc1ccccc1)CN(C)N=O)N(CCc1ccccc1)N=O,1.78
11,CCOc1ccc(N2C(=O)CC(NC3CCCCNC3=O)C2=O)cc1 (configuration not stated),61.4
12,Cc1ccccc1NC(=O)Nc1ccccn1,1.67
13,COc1ccc(-c2cc(C(F)(F)F)nc(-n3ccnc3C)n2)cc1,31
14,O=C(COC(=O)CNS(=O)(=O)c1ccc(Br)cc1Cl)NC1CC1,-8.59
15,Cc1ccc(NC(=O)CCC(=O)c2cccs2)cc1F,14.5
16,Cc1ccc(NC(=O)Cc2cccs2)cc1Cl,13.4
17,O=C(CCC(=O)c1cccs1)NCc1ccc(Cl)cc1,3.45
18,O=C(Nc1ccc(Cl)cc1)c1cccs1,76.6
19,O=c1c2ccccc2ncn1CCCSc1ccc(Cl)cc1,72.5
20,O=C(c1ccccc1CCc1ccccc1)N1CCCC1,7.78
21,CCCCC(=O)Nc1ccc(Br)cn1,6.83
22,CCC(=O)Nc1ccc(Br)cn1,8.41
23,CCN(C(=O)COC(=O)c1cc([N+](=O)[O-])ccc1N1CCOCC1)C1CCS(=O)(=O)C1 (configuration not stated),-18.3

row,Compound,inhibition [%]
1,Cc1nc2nc3c(c(=O)n2[nH]1)CCC3,-0.78
2,CC1CCc2c(nc3nc[nH]n3c2=O)C1 (configuration not stated),14.7
3,Cc1cccc(NC(=S)NCC(c2cccnc2)N2CCOCC2)c1C (configuration not stated),-1.94
4,CCOc1ccc(N2C(=O)CC(N(CCc3ccc(OC)c(OC)c3)C(=O)/C=C/C(=O)O)C2=O)cc1 (configuration not stated),16.4
5,COc1cc(/C=C2/C(=O)NN(c3cccc(C)c3)C2=O)cc([N+](=O)[O-])c1O,10.2
6,CCOC(=O)COc1ccc(/C=C2/C(=O)NN(c3ccc(F)cc3)C2=O)cc1OC,79.2
7,COc1cc(/C=C2/SC(=O)NC2=O)ccc1OC(=O)c1ccco1,-7.07
8,COc1cc(/C=C2/C(=O)NN(c3ccc(Cl)cc3)C2=O)cc(OC)c1O,21.1
9,COc1ccc(/C=C2/C(=O)N(c3ccccc3)N=C2C)cc1OC,1.07
10,COc1cc(/C=C2/SC(=S)N(C)C2=O)ccc1OC(=O)c1ccco1,31.5
11,COC(=O)c1ccc(N2NC(=O)/C(=C/c3ccc(OC)c(OC)c3)C2=O)cc1,14.3
12,COc1ccc(/C=C2/C(=O)N(c3ccccc3)N=C2C)cc1Br,1.11
13,CC1CCCN(CCCNC(=O)c2ccc(CS(=O)(=O)c3c(Cl)cccc3Cl)o2)C1 (configuration not stated),0.97
14,C/C(=N\NC(=O)c1ccccc1NC(=O)c1ccc(Cl)cc1)c1ccncc1,14.5
15,Cn1nc(C(=O)N2CCN(S(=O)(=O)/C=C/c3ccccc3)CC2)c2ccccc2c1=O,1.67
16,CCC1C2Cn3c(nc4ccccc43)C1N(C)O2 (configuration not stated),-9.29
17,CC1(C)CC(=O)C(C=NCCN2CCN(C(=O)CCl)CC2)=C(O)C1,28.9
18,CCOC(=O)c1sc(C)c(C(=O)NCCCN2CCOCC2)c1N,-1.46
19,COc1cc(CC(=O)OCC(=O)Nc2ccc(Cl)c(S(=O)(=O)N(C)C)c2)cc(OC)c1OC,16.7
20,Cc1ncc(CO)c(CNc2ccc(Oc3ccccc3)cc2)c1O,41.9
21,O=C(NCC1CCCO1)c1cc2c(s1)CCCC2 (configuration not stated),5.26
22,CCC1CCc2sc(C(=O)NCc3ccccn3)cc2C1 (configuration not stated),75.2
23,CCC1CCc2sc(C(=O)NNC(=S)NCC3CCCO3)cc2C1 (configuration not stated),23.3

row,Compound,inhibition [%]
1,CC1CCc2sc(C(=O)NNC(=O)c3ccncc3)cc2C1 (configuration not stated),71.2
2,CCOc1ccc(NC(=O)CCC(=O)NNC(=O)COc2ccc(C)cc2)cc1,-22.8
3,CCOC(=O)c1c(C)[nH]c(C)c1C(=O)CSc1nncs1,-5.38
4,Cc1[nH]ccc(=O)c1OCC(=O)O,-4.62
5,COc1ccc(S(=O)(=O)N2CCN(c3ccc4nnc(-c5ccc(F)cc5)n4n3)CC2)cc1,24
6,CNC[C@H]1Oc2c(NS(=O)(=O)c3ccccc3)cccc2C(=O)N([C@H](C)CO)C[C@@H]1C,-8.41
7,CN(C(=O)CN1C(=O)S/C(=C\c2ccc(F)cc2)C1=O)C1CCS(=O)(=O)C1 (configuration not stated),-4.74
8,COc1ccccc1CNC(=O)COc1ccccc1C,10
9,Cc1occc1C(=O)N=Nc1c(O)[nH]c2ccc(Br)cc12,-11.3
10,N=C(N)N=Nc1c(O)[nH]c2ccc(Br)cc12,46
11,O=C(Nc1ccc(Br)c(Br)c1)C1CCCO1 (configuration not stated),40.5
12,Clc1ccc(N2CCN(Cc3ccco3)CC2)cc1,69.8
13,O=[N+]([O-])c1ccc(N2CCN(c3ccc(F)cc3)CC2)cc1,24.2
14,Clc1ccc(N2CCN(Cc3ccc(Br)o3)CC2)cc1,75.9
15,O=[N+]([O-])c1cccc(-c2ccc(CN3CCN(c4ccccc4)CC3)o2)c1,36.7
16,O=[N+]([O-])c1cc2c(cc1CN1CCN(c3ccc(F)cc3)CC1)OCO2,12.8
17,O=[N+]([O-])c1ccccc1-c1ccc(CN2CCN(c3ccccc3)CC2)o1,36.3
18,O=[N+]([O-])c1ccc(N2CCN(Cc3ccc(Br)o3)CC2)cc1,78.8
19,O=[N+]([O-])c1ccc(CN2CCN(c3ccc([N+](=O)[O-])cc3)CC2)cc1,73.8
20,Cc1cc(C)cc(NC(=O)Cn2c(=O)oc3cc(S(=O)(=O)N4CC(C)CC(C)C4)ccc32)c1 (configuration not stated),12.4
